Source: the supplement of paper PMC8699584
Values joined by “and” are separate entries in the source; they are usually repeats but may differ in a detail not shown here. Equal values may be shown once. ± gives the standard deviation of the averaged measurements.

Assays:
[1] = tested on: Molm13; assay: cell viability relative to DMSO control (bortezomib = 0%); higher = less growth inhibition; conditions: 10 nM; 72 h
Method in brief: (§1)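 In duplicate runs, a library of 679 approved and investigational compounds in 384-well plates received acute myeloid leukemia cells at 1000 cells per well in 50 µL, with each compound at a single 10 nM dose for 72 h. CellTiter-Glo luminescence, read on an EnVision reader, served as the viability measure. Each plate was normalized by linear regression between DMSO-treated cells (100%) and positive-control-treated cells (0%).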

[2] = tested on: Mv4-11; assay: as above; conditions: 10 nM; 72 h
Method in brief: as §1

Structure (SMILES) | cell viability [1] | cell viability [2]
CCn1c(=O)c(-c2ccc(-c3cncs3)cc2Cl)cc2cnc(Nc3ccc(N4CCN(C)CC4)cc3)nc21 | 106 ± 6.4% | 111 ± 10%
COc1cc2nccc(Oc3ccc(NC(=O)C4(C(=O)Nc5ccc(F)cc5)CC4)cc3)c2cc1OC [XL184(Cabozantinib malate)] | 15 ± 7.9% | 42 ± 6.5%
O=c1cc(N2CCOCC2)oc2c1ccc1ccccc12 | 98.1% and 100% | 103% and 110%
COc1cc(N2CCOCC2)ccc1Nc1ncc(Cl)c(Nc2ccccc2NS(C)(=O)=O)n1 | 108 ± 10% | 111 ± 24%
NC(=O)Nc1cc(-c2cccc(F)c2)sc1C(=O)N[C@H]1CCCNC1 | -11.2 ± 3.9% | -9.83 ± 4.2%
Cc1ccc(C(=O)Nc2ccc(CN3CCN(C)CC3)c(C(F)(F)F)c2)cc1C#Cc1cnc2[nH]ncc2c1 | -13.5 ± 5.7% | -14.8 ± 0.36%
CCCCCCCCCCCCCCCCCCOP(=O)([O-])OC1CC[N+](C)(C)CC1 [Perifosine (KRX-0401)] | 93.8 ± 14% | 110 ± 5.1%
O=C(O)c1ccc(-c2c[nH]c3ncc(-c4ccccc4)cc23)cc1C1CCCC1 | 107 ± 1.1% | 96 ± 2.7%
O=c1oc2c(O)c(O)cc3c(=O)oc4c(O)c(O)cc1c4c23 [Ellagic acid] | 92.5 ± 28% | 99.5 ± 11%
N#CC(=C(/N)Sc1ccccc1N)/C(C#N)=C(/N)Sc1ccccc1N | 104 ± 12% | 129 ± 2.2%
COc1cc2ncnc(Nc3cccc(Cl)c3F)c2cc1OC(=O)N1CCN(C)C[C@H]1C | 110 ± 8.6% | 99.9 ± 8.6%
Cc1ccc2nc(-n3[nH]c(C)c(Cc4ccccc4)c3=O)[nH]c2c1 | 103 ± 0.84% | 106 ± 4.3%
O=C(O)CN1C(=O)c2c(I)c(I)c(I)c(I)c2C1=O | 126 ± 38% | 107 ± 3.2%
